This note sets out measurements from PubChem BioAssay (NCI).

About 83,000 compounds went through this panel and 20% of them were active in at least one assay; those are over-represented in the sample as a whole.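 Cell lines were cultured in 96-well plates, exposed to a single compound concentration, and assessed for percent growth 48 hours later.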 Values without a mark were called inactive. Activity calls are given as the source filed them. The calls were made as follows: active = growth percent below 10; inactive = the rest.

In this experiment the test system is HL-60(TB) leukemia. The experiment in a line: NCI-60 one-dose screen, 48 h (100 = growth as untreated, 0 = no growth, -100 = all killed). The note with it: 10 µM unless noted.
For `O=C(/C=C\c1ccc(NCc2ccc(C(=O)O)cc2)cc1)CCl`, the growth was 97.7%. In the case of `CCCCCCCCCCCCCCCCCC[n+]1ccc2c(C)c3c(c(C)c2c1)c1cc(O)ccc1n3CC`, the growth is 30.2%. Take `COc1ccc(C(=O)N2c3ccccc3Sc3ccccc32)c(F)c1`: the growth is 15.4%.

Regarding `C=C1C(=O)O[C@H]2[C@H]1CC/C(COC(=O)/C=C\C(=O)NCc1ccc(Cn3c(=O)sn(CCCI)c3=O)cc1)=C\CC[C@@]1(C)O[C@@H]21`, the growth is -36.6% (active). With `O=C(CCCCCCCC(=O)N1CCCCC1)N1CCCCC1`, the growth is 94.5%. For the compound `C[C@H](CCC[C@H](C)OS(=O)(=O)c1ccccc1)OS(=O)(=O)c1ccccc1`, the growth was 119%.

Turning to `CC[C@]12C=CCN3CC[C@@]4(c5cc(NC(=O)CCC(=O)O[C@H]6CC[C@H]7[C@@H]8CC[C@H]9CC(=O)CC[C@]9(C)[C@H]8CC[C@]67C)c(OC)cc5N(C)[C@H]4[C@@](O)(C(=O)OC)[C@@H]1OC(C)=O)[C@@H]32`, the growth was 38.6%.

As to `Cc1cccc(Oc2ccc(Nc3ncnc4ccc(NC(=O)CNCCO)cc34)cc2Cl)c1`, the growth was -26.1% (active). Turning to `CC1(C)C(=O)/C(=C\c2cccnc2)C[C@]2(C)[C@H]3CC[C@@H]4[C@@H](C(=O)/C=C/c5ccncc5)CC[C@@]4(C)[C@]3(C)CC[C@@H]12`, the growth is -11% (active). Take `CCN1C(=S)N(c2ccccc2)C2C1NN=c1s/c(=C3\C(=O)N(C(C)C)c4ccccc43)c(=O)n12` (centres undefined): the growth was 96.6%. Take `O=C1CC2C=CCN2C=C1NC(=O)C1CCCCC1` (centres undefined): the growth is 101%. `O=C1c2cccnc2C(=O)c2nc3cc(N4CCN(C5CC5)CC4)ccc3nc21`: the growth was -43.1% (active). Turning to `COc1ccc(/C=C/c2ccc3ccccc3n2)c(OC)c1`, the growth was 40.7%.

With `COc1ccc(N(C)c2ncnc3occ(C)c23)cc1`, the growth is -34.9% (active). For the compound `COC(=O)c1c(NC(=O)CSc2nnnn2-c2ccc(OC)cc2)sc(C)c1C`, the growth is -6.74% (active).

For the compound `C[C@H]1[C@H]2[C@H]3CC[C@@H]4[C@@]5(C)CC[C@H](O)C(C)(C)[C@@H]5CC[C@@]4(C)[C@]3(C)CC[C@]23CO[C@]1(C)[C@@H](C(=O)/C=C\c1cccnc1)C3`, the growth is 47.5%. `CCOC(=O)c1cc(/C=C/c2cccc(Cl)c2)on1`: the growth is 74.9%. On to `Nc1nc(N)c2c(n1)NC(c1ccc(Cl)cc1)C1CCc3ccccc3C1=N2` (centres undefined), for which the growth is 13.5%.

`Oc1ccccc1-c1nc2ccccn2c1NCCN1CCOCC1`: the growth is 102%. With `Cc1ccc(-c2nc(N3CCN(C(=O)c4ccc(OC(F)(F)F)cc4)CC3)c3ccccc3n2)cc1`, the growth is 97.5%. Under `Cc1cc(C)nc(NS(=O)(=O)c2ccc(Nc3nc4nc(SCc5ccccc5)nc(-c5ccc(O)cc5)c4c(=O)[nH]3)cc2)n1` stands 86.3%. For `CC(C)Cc1cc(CNC(=O)C2[C@H]3CN(C(=O)c4ccccc4)C[C@@H]23)nn1-c1ccccc1` (some centres undefined), the growth is 94.2%. Turning to `CC(C)C1=C[C@@]23CC[C@H]4[C@](C)(COCCC#N)CCC[C@]4(C)[C@H]2C[C@@H]1[C@@H]1[C@H]3[C@@H](OCCC#N)CC[C@@H]1OCCC#N`, the growth was -42.7% (active). In the case of `CCCCCCCCCCCCCCCCCC(=O)[O][Sn]([CH2]CCC)([CH2]CCC)[CH2]CCC`, the growth is -18.5% (active).

As to `CC1(C)N=C(N)N=C(N)N1c1ccc(CCCCc2ccccc2)c(Cl)c1`, the growth was -25.5% (active). Take `Cc1noc(C)c1-c1ccc2nc(NC(=O)[C@H]3CCN(C#N)C3)cn2c1`: the growth was 95.9%. In the case of `Cc1nccc2c3ccc(OCc4cn(-c5ccc(Cl)cc5)nn4)cc3n(CC(C)C)c12`, the growth was -49.4% (active). Under `NC(=O)SCC(=O)NNc1ccccc1` stands 101%.

With `Oc1[nH]c2ccc(Cl)cc2c1/C=c1/ccc2c(c1)N=C(c1ccc(C(F)(F)F)cc1)N=2`, the growth was 75.1%.

As for `COc1ccc(-c2cc(-c3ccccc3)nc(SCCCC(=O)NO)n2)cc1`, the growth is -31.2% (active). As to `COc1cc(-c2nn(-c3cccc(NC(=O)CCNc4ccc(N5CCOCC5)cc4)c3)cc2-c2ccncc2)ccc1Cl`, the growth is 8.36% (active). As to `Cc1ccc(S(=O)(=O)N2CCc3ccc(O)c4c3C2Cc2ccc3c(c2-4)OCO3)cc1` (centres undefined), the growth is -8.02% (active).

`CCOC(=O)CC1CSC(N/N=C/c2ccc(-n3cccn3)cc2)=N1` (centres undefined): the growth is 94%. With `Cc1ccc(S(=O)(=O)NCC[C@@H]2C[C@H]2c2cc3ccccc3s2)cc1`, the growth is 112%.
